# Screening results deposited in PubChem by University of Kansas High Throughput Screening Laboratory.
# Many of the other results were omitted from the sample, so hits are more common in it than they were.
# mHTT CaM bind – mutant huntingtin-calmodulin interaction inhibitors – biochemical, AlphaScreen, primary screen; actives 3.6% (n = 190,000); AlphaScreen His-mHTT/GST-CaM binding, luminescence; inhibition, % at 15 µM; P42858; AID 1671202, 2021;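 also: 0% = both proteins with DMSO and 100% = one protein alone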
# Pf apPOL inh – Pf-apPOL inhibitors, biochemical, fluorescence | Recombinant Pf-apPOL, molecular beacon fluorescence, 1.5 h | inhibition, % at 10 µM | actives 0.25% (n = 210,000)
# Active calls of the source: *; i = inactive; . = not tested or not shown. Rule as the data show it: active = inhibition above about 50%; inactive = the rest.
SMILES,mHTT CaM bind,Pf apPOL inh
O=[N+]([O-])c1cc2c(cc1C=Nc1ccc(O)cc1)OCO2,21.7,.
COc1ccc2c(c1)C1C=CCC1C(C(=O)O)N2 (stereo not drawn),99.7*,1.6
COc1ccc(C2C(C(=O)Nc3ccc(C)cc3C)=C(C)Nc3ncnn32)c(OC)c1 (stereo not drawn),5.0,2.3
O=C(NCCCn1ccnc1)c1cc(-c2ccc(Cl)s2)nc2ccccc12,50.0*,2.6
COc1ccc(/C=C2\c3cc([N+](=O)[O-])ccc3-c3c2cc([N+](=O)[O-])cc3[N+](=O)[O-])cc1OC,9.0,-3.8
O=C1OCCN1C(=O)[C@H]1[C@H](c2ccc(Cl)cc2)C(c2cccc(Cl)c2)=NN1c1ccccc1,46.4,-4.9
COCCN(CCOC)S(=O)(=O)c1ccc(C(=O)Nc2nnc(C)o2)cc1,22.0,-57.9
CC(C)C12CC3CC(CC(Br)(C3)C1)C2,.,3.8
COc1ccc(-c2ccc(/C=C3\SC(=N)NC3=O)o2)c([N+](=O)[O-])c1,59.0*,1.2
CCOc1ccc(-n2c(SCC(=O)Nc3ccc(F)cc3F)nc3c(c2=O)SCC3)cc1,1.0,-5.3
CCN1c2cc(C)ccc2-n2cccc2C12CCN(C(=O)Nc1ccccc1C)CC2,27.7,2.3
COc1cc(C=C(C#N)C(=O)NC2CCS(=O)(=O)C2)cc(Br)c1O (stereo not drawn),8.0,-7.6
Cc1ccc(F)cc1S(=O)(=O)NCCC1CCN(C(=O)c2ccccc2)CC1,54.3*,2.1
C/C(=C\c1ccccc1)CN1CCN(c2ccc([N+](=O)[O-])cc2)CC1,21.2,-5.5
CC1=CC(C)(C)N(C(=O)CSc2nccc(C)n2)c2cc(C)c(C)cc21,30.0,5.6
Cc1cc(NC(=O)N2CCn3cccc3C2C(C)C)ccc1Br (stereo not drawn),99.5*,0.7
Cc1cccc(NC(=O)CC2SC(=Nc3c(C)cccc3C)N(C)C2=O)c1 (stereo not drawn),13.0,-2.4
Cc1cc2c(cc1C)NC(CC(=O)Nc1ccc(I)cc1C)C(=O)N2 (stereo not drawn),1.2,1.2
O=S(=O)(Nc1ccc2c(c1)oc1ccccc12)c1ccc2ccccc2c1,76.7*,.
O=C(NC(c1ccc(Cl)cc1)c1ccc2cccnc2c1O)c1ccccc1 (stereo not drawn),100.0*,-1.5
O=[N+]([O-])c1cc(CN2CCC(c3ccccc3)C2)c(O)c2ncccc12 (stereo not drawn),100.3*,-0.6
CCN1c2cc(C)ccc2-n2cccc2C12CCN(C(=O)NCC1CCCO1)CC2 (stereo not drawn),65.0*,2.3
CCc1cc(C2CCCN2C(=O)c2cc(-c3ccc(OC)cc3)on2)on1 (stereo not drawn),2.2,-0.4
COc1cc(OC)c(NC(=O)CSc2nc3[nH]ncc3c(=O)n2-c2ccccc2)cc1Cl,49.0,-3.8
CCOC(=O)c1ccc(NC(=O)N2CCC3(CC2)Nc2cc(F)ccc2-n2cccc23)cc1,56.5*,-0.8
SMILES,mHTT CaM bind,Pf apPOL inh
O=C(NC1CCCC1)N1CC(C(=O)N2CCCCC2)C2(CCOCC2)C1 (stereo not drawn),-3.6,-5.5
COc1ccccc1N(CC(=O)N(Cc1ccccc1)Cc1ccccc1)S(C)(=O)=O,18.2,-6.3
COc1cccc(C2Oc3c(OC)cccc3C3CC(c4ccc(C)o4)=NN32)c1 (stereo not drawn),57.0*,-15.5
Cc1nc2c(C(=O)NC3CCCCC3)cnn2c(C)c1Cc1cccc(Cl)c1,61.0*,12.4
Cn1nc(C(=O)NCc2ccc3c(c2)OCO3)c2c1CCN(C(=O)c1ccco1)C2,-3.5,-8.5
Cc1nn(-c2ccc(C(=O)N3CCN(c4cccc(Cl)c4)CC3)cc2)c2c1C(=O)CCC2,82.6*,-1.7
CCCNC(=O)C1CN(C(=O)c2ccc(C)cc2)CC1c1ccccc1C (stereo not drawn),7.3,2.4
Cc1ccc2c(Nc3ccc(F)cc3C)c(-c3nc(C)no3)cnc2n1,57.6*,-4.1
CC(=O)Nc1ccccc1/C=C/c1ccc2c(C)ccc(O)c2n1,11.9,-5.3
COc1ccc2c(c1)c(CN1CCC(C(=O)NCCN(C)Cc3ccccc3)CC1)cn2C,7.7,3.3
Cc1ccccc1C1C2=C(CC(C)(C)CC2=O)NC2=C1C(=O)CC(C)(C)C2,1.5,-8.5
COc1cccc(C2CC(c3cccc(C)c3)=NN2C(=O)CN2CCCCC2)c1 (stereo not drawn),55.4*,-4.4
CCCn1cc2c3c(cccc31)CN(C(=O)c1ccc(OC)cc1)CC2,78.0*,-2.8
COc1cc(C2CC(=O)C3=C(C2)Nc2ccccc2NC3c2cccs2)cc(OC)c1OC (stereo not drawn),26.0,-6.1
OCCCn1c(-c2ccc(I)cc2)csc1=Nc1ccccc1,70.0*,-4.8
COc1ccccc1NC(=O)C1CC(Cl)=CCC1C(=O)O (stereo not drawn),3.4,-0.1
O=C(Nc1ccc2c(c1)OCO2)C1CCN(c2cc(N3CCCC3)ncn2)CC1,60.6*,-6.1
CC(C)CN1CCn2cc(C(=O)N3CCN(c4ccccc4)CC3)nc2C1,57.7*,-6.1
CCOC(=O)C1CCN(C(=O)CN(C)c2nc3c(C)ccc(C)c3s2)CC1,-1.0,-11.5
O=c1nc2s/c(=C\c3ccccc3F)c(=O)n2nc1Cc1ccccc1,-1.0,5.1
COc1ccc(/C=N/OCC(=O)Nc2sc3c(c2C#N)CCCC3)cc1OC,i,2.0
Cc1ccccc1C(=O)N1CCC(Cc2nc3cccnc3n2C)C1 (stereo not drawn),-1.3,-10.3
CC(=O)N1CCN(c2ccc(NC(=O)c3cc(Br)ccc3Cl)cc2)CC1,1.1,3.2
O=C(O)C1CSC(c2cc(Br)ccc2O)N1 (stereo not drawn),56.0*,7.9
Cc1ccc([C@H]2C[C@@H](O)[C@H](n3cc(COC(=O)c4ccccc4)nn3)CN2Cc2cccs2)cc1,0.7,2.5
SMILES,mHTT CaM bind,Pf apPOL inh
O=C(CN1C(=O)/C(=C/c2ccc(Cl)cc2)Sc2ccccc21)NCCN1CCCC1,24.0,4.5
CS(=O)(=O)N1CCN(C(=O)c2cc(-c3ccco3)[nH]n2)CC1,-8.9,-0.1
N#Cc1ccc(Oc2ccc(N)cc2)cc1,0.3,-4.2
Cc1cccc(N=Cc2c(Nc3cccc(C)c3)nc3c(C)cccn3c2=O)c1,3.0,0.3
CCNCCNC(=O)c1c(O)c2cc(F)cc3c2n(c1=O)C(C)CC3 (stereo not drawn),98.0*,-66.5
N#CC1=C(N)OC(C2CC2)=C(n2cnc([N+](=O)[O-])n2)C1c1ccccc1 (stereo not drawn),17.0,-5.0
Cc1ccc(C(=O)N2CCN(c3nc(C)nc4sc5c(c34)CCCC5)CC2)cc1,30.0,-1.9
CC(C)C(C(=O)O)N1C(=O)C(=Cc2ccccc2)SC1=S (stereo not drawn),3.1,-17.2
OC/C=C/C=C/c1ccc(F)cc1,72.0*,3.4
CCN(CC)C(=O)Oc1ccc2c(-c3cc4cccc(OC)c4oc3=O)cc(=O)oc2c1,-2.2,-4.5
Cc1cccc(N2CCN(C(=O)c3ccc4c(c3)NC(=O)c3ccccc3S4)CC2C)c1 (stereo not drawn),100.0*,-9.7
COc1ccc(C2CC(c3cccnc3)Nc3nnnn32)c(OC)c1 (stereo not drawn),4.0,-0.5
COCOCCn1cc(CN2CCS(=O)(=O)N(Cc3ccc(-c4ccc(F)nc4)cc3)C(C(C)C)C2=O)nn1 (stereo not drawn),-7.6,-3.5
CSc1nnc2c(n1)OC(c1cc3c(cc1Br)OCO3)Nc1ccccc1-2 (stereo not drawn),0.0,84.8*
COc1ccc(C2=NC3(CCCCC3)N(CC(=O)Nc3ccc(F)c(Cl)c3)C2=O)cc1,99.5*,-6.3
CCCCOc1ccc(C(=O)NC2(c3nc(CC)no3)CCCCC2)cc1,-11.2,3.3
O=C(O)CSC(SCC(=O)O)c1cccs1,.,4.7
CC1CC(C)CN(S(=O)(=O)N2CCCC(C(=O)NCCN(C)C)C2)C1 (stereo not drawn),-7.0,-13.6
O=C(NCC1OCCc2ccccc21)c1ccc(F)cc1 (stereo not drawn),0.0,-3.3
